# Source: the supplement of paper PMC3334620
# Over roughly 33,000 sequences, “E-score (-0.5 to 0.5)” has its median near -0.01; the highest 2% begin near 0.26. Many of the other results were omitted from the sample, so the highest values are more common in it than they were.
# Target: Ste12 (UniProt P13574)
# Experiment: PBM E-score (8-mer binding enrichment) (E-score (-0.5 to 0.5)); higher = stronger / more preferred TF binding
# Conditions: protein concentration: 200 nM; construct: GST-DNA-binding domain
# Procedure: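 Universal 'all 10-mer' protein binding microarrays (Agilent AMADID 015681) probed with GST-tagged S. cerevisiae TFs (full-length or DBD) made by in vitro transcription/translation (PURExpress), about 100-200 nM. Bound TF was detected with fluorescent anti-GST. Each ungapped 8-mer (which stands for itself and its reverse complement) is scored by the PBM enrichment score (E-score), a modified Wilcoxon-Mann-Whitney statistic from -0.5 to +0.5, computed with the Universal PBM Analysis Suite. Scale: above 0.35 generally sequence-specific binding.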
# UniProt P13574, sequence (P13574 whole entry): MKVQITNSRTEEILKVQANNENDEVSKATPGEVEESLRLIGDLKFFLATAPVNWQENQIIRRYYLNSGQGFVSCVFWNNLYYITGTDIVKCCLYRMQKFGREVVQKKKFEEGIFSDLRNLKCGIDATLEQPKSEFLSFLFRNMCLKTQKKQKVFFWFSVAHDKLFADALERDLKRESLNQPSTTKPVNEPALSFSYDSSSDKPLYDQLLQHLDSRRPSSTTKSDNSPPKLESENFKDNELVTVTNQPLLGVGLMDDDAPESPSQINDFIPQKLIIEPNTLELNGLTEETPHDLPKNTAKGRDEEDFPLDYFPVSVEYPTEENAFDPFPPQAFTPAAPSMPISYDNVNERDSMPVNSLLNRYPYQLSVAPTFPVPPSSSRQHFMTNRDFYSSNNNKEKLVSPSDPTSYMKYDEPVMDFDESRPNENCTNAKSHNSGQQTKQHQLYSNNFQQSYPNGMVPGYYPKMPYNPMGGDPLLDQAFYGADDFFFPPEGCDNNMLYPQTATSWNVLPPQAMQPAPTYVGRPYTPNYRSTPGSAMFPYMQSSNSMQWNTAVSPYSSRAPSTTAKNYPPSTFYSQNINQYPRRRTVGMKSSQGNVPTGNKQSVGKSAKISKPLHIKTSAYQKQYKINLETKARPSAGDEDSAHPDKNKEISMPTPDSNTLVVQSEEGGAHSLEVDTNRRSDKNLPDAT
row,Sequence,PBM E-score
1,TATTTACA,0.101
2,ATGTAAAA,0.349
3,GCGGGGAA,0.261
4,CCAGCAAG,-0.148
5,AGCGCGGC,0.0144
6,TCAACTCA,0.0748
7,AAACCCGA,0.336
8,ACATACAG,0.0443
9,AAACTGAA,0.268
10,AAATCTGA,0.266
11,GCGTTTCC,0.0828
12,ACTAGCTA,-0.0308
13,ACAAAGCA,0.29
14,CTCTTTAC,0.0191
15,AATTTAAA,0.269
16,AGACTGGA,-0.0847
17,CGAACGCG,0.0317
18,AACCTTAT,0.138
19,ACGACAGT,-0.147
20,AGAACAAA,0.312
21,CGTTTCCC,0.165
22,CCTTTTCG,0.19
23,CGCCGGCG,0.275
24,TTCACCAA,0.0895
25,CTCATTAA,0.111
26,GGAAAAAA,0.309

row,Sequence,PBM E-score
1,ATCATTAG,0.0954
2,ATAAAAAA,0.248
3,GACAAACA,0.0473
4,CGGAATAC,0.134
5,ATAAATAA,0.266
6,CCATACCC,0.128
7,CGTATCAA,0.088
8,AACTATGT,-0.0705
9,ATGCACAG,-0.111
10,CCTGTTAC,0.151
11,TCACAGGA,0.122
12,GTTTCAGA,0.484
13,TTGTGAAA,0.342
14,GACTCTGC,-0.0845
15,CGAAACGA,0.205
16,GTTTCATA,0.481
17,ACAAACCT,-0.111
18,ATGTTTAA,0.0895
19,CGGCCCCG,0.0097
20,TACCTAAA,0.138
21,ACCGATGC,-0.0639
22,ACCTGCTC,-0.0508
23,ATGCCGTA,-0.0947
24,AATTTATG,0.205
25,CACATTAA,0.0442
26,CAAAAACC,0.128

row,Sequence,PBM E-score
1,ATTTTTGA,0.298
2,AAACGGAC,0.149
3,CTTTGAAA,0.318
4,GAATAATA,0.286
5,TACTATCA,0.13
6,GTCCGAAA,0.211
7,CTACGCTC,-0.00605
8,GGCAAAAA,0.346
9,GGCAAGCC,-0.0158
10,CGTCACAA,0.108
11,CCCTTGCG,-0.0882
12,TGCGTCAA,0.0654
13,GCCCCGCC,0.33
14,CAAAATTA,0.247
15,AGCGGGGA,0.111
16,CTATCGCA,-0.0857
17,CAATACAA,0.294
18,ACTAAAAT,0.27
19,AAGCCCCG,0.0304
20,AATAAAAA,0.229
21,CTACAAAA,0.228
22,AAACGCGT,0.255
23,AACACTTC,0.135
24,GGATACTA,0.0524
25,ATTTTACA,0.113
26,GCCCCACA,0.101

row,Sequence,PBM E-score
1,AAATCTTC,0.0263
2,CCGCCCCA,0.417
3,AAGGATAA,-0.00803
4,TTATATAA,0.176
5,AAATATGT,0.226
6,CACTTATG,0.00871
7,AATGTTAT,0.265
8,ATTTTCAA,0.193
9,AACCGCCC,0.00313
10,CCTGCAGG,-0.16
11,CGTTAAAA,-0.00084
12,AAAAGTTG,0.127
13,GGATGCGA,-0.201
14,TATAAAAA,0.27
15,AAATCTGC,0.0398
16,AAAACACT,0.215
17,GTTAAAGA,0.0582
18,AATAAACA,0.284
19,TAAACAAA,0.244
20,ACCCGCGG,0.176
21,ATAAAAAT,0.241
22,AATACAAG,0.302
23,CTCAACGC,-0.0089
24,AAGGTTTC,0.148
25,ATTAATGG,0.219
26,GTACCTCA,-0.173

row,Sequence,PBM E-score
1,CTCCTCAG,-0.11
2,ATCGAAAA,0.125
3,CTTCTGCC,-0.122
4,CTTCACCC,0.0896
5,CTGTGCAA,-0.101
6,AATGAATC,0.16
7,ATGGTTTG,0.0887
8,ACAGTGCA,-0.00511
9,TTAACAAA,0.246
10,CCAAGAAC,-0.11
11,CCATTTTC,0.0892
12,GCCGCTTA,0.0462
13,GGTTTCCA,-0.0565
14,TGCTCACA,-0.148
15,CTTGTTGC,0.00409
16,ATTTTTTG,0.222
17,ACGAATGA,0.135
18,AGGTCAGA,-0.113
19,AGATCGTG,0.0231
20,ATGCCTCG,0.00724
21,AAGTCGGC,-0.16
22,AGTGCGGA,0.0511
23,GAAACGTA,0.325
24,CACTTCGC,0.0953
25,AAAAGTAA,0.287
26,GGCGAGGA,-0.178

row,Sequence,PBM E-score
1,CGCGCGGA,0.0633
2,ACCAGTAC,-0.11
3,GCTGAGCC,-0.0937
4,ACATGAAA,0.283
5,AACGCACT,-0.0209
6,CCGGCCCG,0.00367
7,CAATTCTC,0.00128
8,GGATTAAA,0.274
9,AGACCACA,-0.0546
10,AAGTTGAA,0.134
11,CGAAACAC,0.348
12,TAACGATA,0.138
13,CCGAAACA,0.376
14,TACAAATA,0.218
15,ACTTATTA,0.264
16,AAAACGAC,0.0623
17,GTTACAAA,0.384
18,AATATATG,0.143
19,GTAGCTAC,-0.201
20,CAATGCGA,-0.00861
21,AAAATATG,0.241
22,CTGATCAC,-0.0885
23,GAATGAAC,0.016
24,GAACAACC,0.00021
25,CTAGTACA,0.0611
26,CTCCAAAA,0.183

row,Sequence,PBM E-score
1,ACTGAAAG,0.175
2,TCCCGCAA,0.18
3,GAAGGCTC,-0.209
4,AAACACCG,0.318
5,ATACACAG,-0.054
6,CTAGGGCA,-0.159
7,CAAACTAA,0.265
8,AAGATCAC,-0.0426
9,ATGTTTCA,0.493
10,CCAAACGG,-0.0425
11,AAATTTAG,0.169
12,GGCCCGCC,0.0329
13,ACAATCCG,-0.0367
14,AATGGGAT,-0.185
15,AGATCCCG,0.0252
16,AACACGAC,-0.104
17,ACAGAAGC,-0.0242
18,AAATAAAG,0.172
19,AAACAAGT,0.149
20,TGTTAAAA,0.168
21,ATGAGACA,0.338
